Experimental findings from PubChem BioAssay (Tox21) are described below.

Values joined by “and” are separate entries in the source; they are usually repeats but may differ in a detail not shown here. Equal values may be shown once. Results filed as inconclusive are left out. Where a structure was tested more than once in an assay, its records may differ in their call. Active and inactive are the calls of the source. Unless noted, calls come from the whole dose curve; as a rule, active = well fitted curve in the direction sought with a large enough effect in the repeat runs; inconclusive = weak or mixed curves; inactive = no such curve, though single readings can be large; an effect the other way counts as inactive or inconclusive.

Assay [1] can be described thus: qHTS assay to identify small molecule antagonists of the thyroid receptor (TR) signaling pathway (AID 743065). Note: nearly all actives have a fitted effect of over 55% in size. Note: potency is the fitted concentration of half-maximal effect. A digest of the protocol:
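Antagonism measured as loss of luciferase signal in GH3 cells stably carrying a TRE-luciferase reporter, co-treated with compound and T3 (1 nM final) for 23.5 h at 37 C. Viability was read in the same well by CellTiter-Fluor.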
A general note: Quantitative high-throughput screening tests each substance at several concentrations.

Assay [2] deals with thyroid hormone receptor (rat, GH3 cells). Put plainly: qHTS assay to identify small molecule agonists of the thyroid receptor (TR) signaling pathway (AID 743066; calls by dose curve; note: potency is the fitted concentration of half-maximal effect).
Assay [3] concerns the target Estrogen receptor (Homo sapiens) (UniProt P03372). Put plainly: qHTS assay to identify small molecule antagonists of the estrogen receptor alpha (ER-alpha) signaling pathway (AID 743069; active = well fitted curve in the direction sought with a large enough effect in the signal ratio in the repeat runs, not every such curve was filed as active; the % refers to the signal ratio). In a few lines:
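Antagonist mode: compounds in DMSO were co-added with 17beta-estradiol to ER-alpha-bla HEK293 cells (2% charcoal-stripped serum) and left 18 h at 37C. Reporter inhibition was measured as FRET fluorescence after 2 h LiveBLAzer substrate at room temperature.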

Assay [4] has the same target. Put plainly: qHTS assay to identify small molecule agonists of the estrogen receptor alpha (ER-alpha) signaling pathway (AID 743075; calls by dose curve;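 note: HEK293 GripTite cells with ER-alpha and UAS-driven beta-lactamase reporter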).
Assay [5] has the same target. Briefly: qHTS assay to identify small molecule agonists of the estrogen receptor alpha (ER-alpha) signaling pathway using the BG1 cell line (AID 743079). Note: nearly all actives have a fitted effect of over 20% in size. Note: potency is the fitted concentration of half-maximal effect.
Assay [6] can be described thus: qHTS assay to identify small molecule antagonists of the estrogen receptor alpha (ER-alpha) signaling pathway using the BG1 cell line (AID 743080; calls by dose curve; note: series mostly up to about 70 µM; nearly all actives have a fitted effect of over 25% in size). In a few lines:
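Antagonist mode: compounds in DMSO were pinned onto BG1-Luc-4E2 cells alongside 17beta-estradiol agonist, incubated 21.5 h, and ERE-driven luciferase measured with ONE-Glo. Cytotoxicity was multiplexed using CellTiter-Fluor fluorescence.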

Assay [7] addresses Aromatase (Homo sapiens) (UniProt P11511). Put plainly: qHTS assay to identify aromatase inhibitors (AID 743083). Note: nearly all actives have a fitted effect of over 55% in size. Note: potency is the fitted concentration of half-maximal effect.
Assay [8] in a line: qHTS assay to identify aromatase inhibitors - cell viability counter screen (AID 743084).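 Note: cells stimulated with testosterone during compound exposure; nearly all actives have a fitted effect of over 55% in size.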 Note: potency is the fitted concentration of half-maximal effect.
In assay [9] the target is Aryl hydrocarbon receptor (Homo sapiens) (UniProt P35869). Put plainly: qHTS assay to identify small molecule that activate the aryl hydrocarbon receptor (AhR) signaling pathway (AID 743085).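 For activation: HG2L7.5c1 human HepG2 liver cells with stably integrated DRE-driven firefly reporter; series mostly up to about 70 µM.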 Note: nearly all actives have a fitted effect of over 15% in size. Note: potency is the fitted concentration of half-maximal effect. A digest of the protocol: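 Steps: seed HepG2-AhR-luc cells; allow 5 h at 37C; pin-transfer test compound or vehicle; incubate 24 h at 37C; add viability dye (30 min, 37C) and read fluorescence; add luciferase substrate (30 min, RT) and read luminescence.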

Assay [10] can be described thus: qHTS assay to identify small molecule that activate the aryl hydrocarbon receptor (AhR) signaling pathway - cell viability counter screen (AID 743086). Note: nearly all actives have a fitted effect of over 45% in size. Note: potency is the fitted concentration of half-maximal effect. A digest of the protocol:
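Cytotoxicity counter screen: CellTiter-Fluor signal (30 min, 37 C) in 4000 HepG2 cells/well carrying the DRE-luciferase reporter, following 24 h compound exposure at 37 C.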

Assay [11] addresses Peroxisome proliferator-activated receptor gamma (Homo sapiens) (UniProt P37231). Briefly: qHTS assay to identify small molecule agonists of the peroxisome proliferator-activated receptor gamma (PPARg) signaling pathway (AID 743094; active = well fitted activation curve with a large enough effect in the signal ratio in the repeat runs, not every such curve was filed as active; the % refers to the signal ratio). In a few lines: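 Agonism was assessed in a beta-lactamase reporter system, HEK293H cells with a stably integrated UAS-bla construct under PPARg control; the 17 h treatment at 37C preceded a 1 h room-temperature FRET substrate read.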

Assay [12] shares this target. Briefly: qHTS assay to identify small molecule antagonists of the peroxisome proliferator-activated receptor gamma (PPARg) signaling pathway (AID 743191; calls by dose curve; note: series mostly up to about 63 µM; nearly all actives have a fitted effect of over 30% in size). A digest of the protocol:
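Beta-lactamase reporter under UAS control in HEK293H PPARg-bla cells; compound treatment 17 h at 37C. Read-out: fluorescence intensity after 1 h room-temperature incubation with LiveBLAzer B/G FRET substrate.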

Assay [13] can be described thus: qHTS assay to identify small molecule antagonists of the peroxisome proliferator-activated receptor gamma (PPARg) signaling pathway - cell viability counter screen (AID 743194). Note: nearly all actives have a fitted effect of over 55% in size. Note: potency is the fitted concentration of half-maximal effect. In a few lines: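 Viability was measured as CellTiter-Glo luminescence in GeneBLAzer PPARg UAS-bla HEK293H cells. These cells had been exposed 17 h at 37 C to compounds together with rosiglitazone at 50 nM final, with the beta-lactamase readout taken in the same wells.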

A short description of assay [14]: qHTS assay for small molecule agonists of the antioxidant response element (ARE) signaling pathway (AID 743202; active = well fitted activation curve with a large enough effect in the signal ratio in the repeat runs, not every such curve was filed as active; the % refers to the signal ratio; note: potency is the fitted concentration of half-maximal effect). A digest of the protocol: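 After 16 hours of compound treatment at 37 C, HepG2 cells with a stably integrated ARE-driven beta-lactamase reporter were loaded 2 hours at room temperature with LiveBLAzer B/G FRET substrate and fluorescence intensity measured.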

Assay [15] can be described thus: qHTS assay for small molecule agonists of the antioxidant response element (ARE) signaling pathway - cell viability counter screen (AID 743203; calls by dose curve; note: nearly all actives have a fitted effect of over 55% in size; note: potency is the fitted concentration of half-maximal effect). A digest of the protocol:
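ATP content via CellTiter-Glo luminescence served as the viability measure. Cells: ARE-bla HepG2, 2,000 per well. Exposure: 16 hrs, 37C/5% CO2.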

Assay [16] can be described thus: qHTS assay for small molecule activators of the heat shock response signaling pathway - cell viability counter screen (AID 743209). Note: nearly all actives have a fitted effect of over 50% in size. Note: potency is the fitted concentration of half-maximal effect. In a few lines: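 Compounds dissolved in DMSO were added to overnight-plated HSE-bla HeLa cells and left 5 h at 37 C. Cell viability was quantified by luminescence using CellTiter-Glo.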
Assay [17] can be described thus: qHTS assay for small molecule activators of the heat shock response signaling pathway (AID 743210; active = well fitted activation curve with a large enough effect in the signal ratio in the repeat runs, with a control signal flat, not every such curve was filed as active; the % refers to the signal ratio; note: potency is the fitted concentration of half-maximal effect; for activation: series mostly up to about 63 µM). A digest of the protocol:
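Compound exposure lasted 5 h at 37 C in HeLa cells carrying a heat-shock-element-driven beta-lactamase reporter. Read-out: fluorescence intensity after 2.5 h room-temperature loading with LiveBLAzer B/G FRET substrate.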

Assay [18] can be described thus: qHTS assay to identify small molecule agonists of the peroxisome proliferator-activated receptor delta (PPARd) signaling pathway - cell viability counter screen (AID 743211). Note: nearly all actives have a fitted effect of over 55% in size. Note: potency is the fitted concentration of half-maximal effect. A digest of the protocol:
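Viability of GeneBLAzer PPARd UAS-bla HEK293H cells was assessed after 17 h compound incubation at 37C, using CellTiter-Glo reagent added after the reporter read and luminescence recorded 30 min later.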

The nature of assay [19]: qHTS assay to identify small molecule antagonists of the estrogen receptor alpha (ER-alpha) signaling pathway - cell viability counter screen (AID 743074; calls by dose curve;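 note: HEK293 cells carrying ER-alpha-UAS-bla reporter stimulated with 17beta-estradiol; nearly all actives have a fitted effect of over 45% in size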; note: potency is the fitted concentration of half-maximal effect).
The nature of assay [20]: qHTS assay to identify small molecule antagonists of the estrogen receptor alpha (ER-alpha) signaling pathway using the BG1 cell line - cell viability counter screen (AID 743081).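 Note: compound given together with 17beta-estradiol as the ER stimulus; nearly all actives have a fitted effect of over 45% in size.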 Note: potency is the fitted concentration of half-maximal effect.

Estrogen receptor (Homo sapiens), sequence (P03372 whole entry, looked up): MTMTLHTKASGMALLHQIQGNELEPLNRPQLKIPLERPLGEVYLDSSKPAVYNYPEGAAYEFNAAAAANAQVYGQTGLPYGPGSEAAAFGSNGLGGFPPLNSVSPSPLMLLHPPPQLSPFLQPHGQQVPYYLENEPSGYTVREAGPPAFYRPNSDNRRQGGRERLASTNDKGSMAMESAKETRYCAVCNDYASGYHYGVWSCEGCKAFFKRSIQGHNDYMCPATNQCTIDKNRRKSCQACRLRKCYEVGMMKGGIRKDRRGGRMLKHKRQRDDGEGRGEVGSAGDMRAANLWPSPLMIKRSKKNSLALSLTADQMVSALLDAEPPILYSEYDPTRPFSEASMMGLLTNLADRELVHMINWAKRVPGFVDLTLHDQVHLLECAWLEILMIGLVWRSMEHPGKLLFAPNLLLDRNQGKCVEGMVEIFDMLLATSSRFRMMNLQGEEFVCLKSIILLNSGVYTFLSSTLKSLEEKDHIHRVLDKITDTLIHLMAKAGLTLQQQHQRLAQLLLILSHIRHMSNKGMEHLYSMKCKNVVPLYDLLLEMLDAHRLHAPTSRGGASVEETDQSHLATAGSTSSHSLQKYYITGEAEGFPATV
Aromatase (Homo sapiens), sequence (P11511 whole entry, looked up): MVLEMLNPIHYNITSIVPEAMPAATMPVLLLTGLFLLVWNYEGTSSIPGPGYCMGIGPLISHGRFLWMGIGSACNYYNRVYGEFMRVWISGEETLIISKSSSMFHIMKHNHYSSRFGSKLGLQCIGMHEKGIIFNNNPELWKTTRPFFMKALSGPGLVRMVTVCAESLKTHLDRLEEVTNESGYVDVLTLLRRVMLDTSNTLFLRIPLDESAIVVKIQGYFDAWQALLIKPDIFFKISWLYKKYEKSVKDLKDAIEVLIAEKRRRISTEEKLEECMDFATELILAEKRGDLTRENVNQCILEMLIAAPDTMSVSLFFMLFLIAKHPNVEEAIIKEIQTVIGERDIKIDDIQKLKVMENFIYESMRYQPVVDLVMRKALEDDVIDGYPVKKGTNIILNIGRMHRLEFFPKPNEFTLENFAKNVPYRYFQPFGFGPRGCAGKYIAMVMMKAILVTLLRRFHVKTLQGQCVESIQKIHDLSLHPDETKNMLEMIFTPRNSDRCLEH
Peroxisome proliferator-activated receptor gamma (Homo sapiens), sequence (P37231 whole entry, looked up): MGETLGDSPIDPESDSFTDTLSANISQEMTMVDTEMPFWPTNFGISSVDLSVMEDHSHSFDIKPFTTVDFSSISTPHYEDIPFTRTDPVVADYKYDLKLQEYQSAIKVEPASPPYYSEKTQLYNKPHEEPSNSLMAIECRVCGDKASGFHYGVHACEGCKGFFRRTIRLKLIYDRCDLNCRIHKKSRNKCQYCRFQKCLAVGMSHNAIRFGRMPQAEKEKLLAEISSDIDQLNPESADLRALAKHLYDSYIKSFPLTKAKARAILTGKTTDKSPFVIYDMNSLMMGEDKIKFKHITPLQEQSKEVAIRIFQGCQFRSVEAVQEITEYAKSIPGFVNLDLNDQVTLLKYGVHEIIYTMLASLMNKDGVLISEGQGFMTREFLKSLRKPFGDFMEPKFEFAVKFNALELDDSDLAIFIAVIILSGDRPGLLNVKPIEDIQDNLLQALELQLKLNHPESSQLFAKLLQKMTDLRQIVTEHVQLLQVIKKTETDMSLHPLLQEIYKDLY
Aryl hydrocarbon receptor (Homo sapiens), sequence (P35869 whole entry, looked up): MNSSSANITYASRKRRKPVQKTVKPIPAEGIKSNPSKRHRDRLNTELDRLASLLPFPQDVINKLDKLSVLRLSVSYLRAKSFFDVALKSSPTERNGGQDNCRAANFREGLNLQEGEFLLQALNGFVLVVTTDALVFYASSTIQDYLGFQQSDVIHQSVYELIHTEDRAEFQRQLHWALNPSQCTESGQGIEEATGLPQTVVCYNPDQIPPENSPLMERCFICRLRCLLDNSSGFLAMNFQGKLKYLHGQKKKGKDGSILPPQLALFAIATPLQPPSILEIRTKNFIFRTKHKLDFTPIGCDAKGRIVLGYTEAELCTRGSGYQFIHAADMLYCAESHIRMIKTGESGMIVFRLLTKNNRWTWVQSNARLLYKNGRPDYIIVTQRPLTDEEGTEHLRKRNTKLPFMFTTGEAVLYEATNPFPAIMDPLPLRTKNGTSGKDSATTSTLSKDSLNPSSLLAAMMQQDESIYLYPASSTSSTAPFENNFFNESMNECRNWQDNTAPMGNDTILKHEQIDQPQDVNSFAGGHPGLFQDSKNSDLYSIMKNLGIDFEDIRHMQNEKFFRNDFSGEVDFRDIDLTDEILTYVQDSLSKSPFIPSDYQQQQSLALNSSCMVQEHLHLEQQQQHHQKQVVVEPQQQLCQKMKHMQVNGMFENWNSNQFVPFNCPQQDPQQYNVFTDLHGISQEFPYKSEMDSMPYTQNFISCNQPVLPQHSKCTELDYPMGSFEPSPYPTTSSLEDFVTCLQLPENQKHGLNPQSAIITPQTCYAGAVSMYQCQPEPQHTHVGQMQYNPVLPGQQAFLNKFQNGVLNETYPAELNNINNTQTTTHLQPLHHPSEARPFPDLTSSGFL

As to `CCN1CCCC1CNC(=O)c1cc(S(=O)(=O)CC)c(N)cc1OC` (stereo not drawn), the Potency result in [1], in assay [2], in assay [3], in assay [4], in [5] and in assay [6] was “inactive” throughout. The Potency result in [7], in assay [8], in assay [9], in assay [10], in assay [11] and in assay [12] was “inactive” throughout. For the same molecule, the Potency result in assay [13], in assay [14], in assay [15], in assay [16], in assay [17] and in assay [18] was “inactive” throughout.

On to `COc1ccc(CCN2CCC(Nc3nc4ccccc4n3Cc3ccc(F)cc3)CC2)cc1`, for which the Potency in assay [1] is 5.96 µM (active) and 1.57 µM (active); in assay [19], 12.6 µM (active); in assay [20], 55.7 µM (active); in assay [7] it was 6.25 µM (active); in assay [8], 26.6 µM (active) and 12.5 µM (active); in assay [10] it was 23.7 µM (active) and 9.9 µM (active). For the same molecule, the Potency in assay [13] was 4.46 µM (active) and 26.6 µM (active); in assay [15], 6.25 µM (active) and 26.6 µM (active); in assay [16], 17.8 µM (active) and inactive; in assay [18] it was 2.81 µM (active) and 7.5 µM (active). Also, the Potency entry in [2], in assay [9] and in assay [17] was “inactive” each time.

For `COc1ccc(CCN(C)CCCC(C#N)(c2ccc(OC)c(OC)c2)C(C)C)cc1OC` (stereo not drawn), the Potency was 26.6 µM (active) and 30.6 µM (active) in [1]; “inactive and 30.6 µM (active)” in assay [20]; 27.3 µM (active) in assay [8]. Further, the Potency entry in assay [2], in assay [19], in assay [13], in assay [16] and in assay [18] was “inactive” throughout.

As for `CC[C@H]1CN2CCc3cc(OC)c(OC)cc3[C@@H]2C[C@@H]1C[C@H]1NCCc2cc(OC)c(OC)cc21`, the Potency in [1] is 37.6 nM (active) and 38.7 nM (active); in assay [20], 9.72 µM (active); in [7], 237 nM (active) and 244 nM (active); in [8], 9.72 µM (active); in assay [15], 24.4 µM (active); in assay [16], 2.46 µM (active) and 10.6 µM (active). Also, in [18], the Potency was 43.8 µM (active). Also, the Potency entry in assay [2], in assay [19], in assay [9] and in [17] was “inactive” throughout.

As to `NNCCc1ccccc1`, the Potency is 30.7 µM (active) in assay [1]; 10.1 µM (active) and 30.7 µM (active) in [9]. For the same molecule, the Potency entry in [2], in assay [19], in assay [20], in assay [7], in assay [8] and in assay [10] was “inactive” each time. The Potency entry in [11], in assay [12], in [13], in assay [14], in [15] and in assay [16] was “inactive” each time. For the same molecule, the Potency result in assay [17] and in assay [18] was “inactive” throughout.

As for `Cc1cc(Cc2cc(C)cc(C(C)(C)C)c2O)c(O)c(C(C)(C)C)c1`, the Potency is 6.89 µM (active) and 8.63 µM (active) in [1]; 22 µM (active) and 24.5 µM (active) in assay [19]; 68.9 µM (active) in assay [20]; 30.8 µM (active) and 48.6 µM (active) in assay [7]; 54.8 µM (active) and 61.1 µM (active) in assay [8]; 12.4 µM (active) and 11 µM (active) in assay [13]. The Potency in [15] is 17.3 µM (active) and 27.3 µM (active); in assay [16], 11 µM (active) and 13.8 µM (active); in assay [18] it was 17.5 µM (active) and 15.5 µM (active). Further, the Potency result in [2], in [9] and in assay [10] was “inactive” each time.

Take `CC(N)=O`: the Potency entry in assay [1], in assay [2], in assay [19], in assay [20], in assay [7] and in assay [8] was “inactive” each time. In addition, the Potency result in [9], in assay [10], in assay [11], in assay [14], in assay [15] and in [16] was “inactive” throughout. Also, in [17], the Potency result was “inactive”.

Take `CC1=C(C=O)C(C)(C)CC=C1`: the Potency entry in [1], in [2], in assay [19], in assay [20], in assay [7] and in assay [8] was “inactive” in each case. The Potency result in assay [9], in assay [10], in [11], in assay [15], in [16] and in assay [17] was “inactive” throughout. In addition, in assay [18], the Potency entry was “inactive”.

With `C[N+]1([O-])CCOCC1`, the Potency entry in assay [1], in assay [2], in [19], in assay [20], in [7] and in assay [8] was “inactive” in each case. Besides, the Potency result in assay [9], in [10], in assay [11], in assay [12], in assay [13] and in assay [14] was “inactive” in each case. Besides, the Potency entry in [15], in assay [16], in assay [17] and in [18] was “inactive” in each case.

As to `O=C1OC2(c3ccc(O)cc3Oc3cc(O)ccc32)c2ccccc21`, the Potency result in [1], in [2], in assay [19], in assay [4], in assay [6] and in assay [7] was “inactive” each time. For the same molecule, the Potency result in assay [9], in assay [13], in assay [15], in [16] and in assay [18] was “inactive” each time. The Potency entry in assay [5] was “inactive and 23.7 µM (active)”.

On to `O=C(Cl)c1cccc(C(=O)Cl)c1`, for which the Potency result in [1], in [2], in [19], in [20], in assay [7] and in [8] was “inactive” throughout. Further, the Potency result in assay [9], in assay [10], in [11], in assay [12], in assay [13] and in [14] was “inactive” in each case. Besides, the Potency result in assay [15], in assay [16], in assay [17] and in assay [18] was “inactive” throughout.

`O=c1n(CC2CO2)c(=O)n(CC2CO2)c(=O)n1CC1CO1` (stereo not drawn): the Potency in assay [1] was 6.68 µM (active) and 8.58 µM (active) and 4.33 µM (active); in assay [7] it was “inactive and 48.3 µM (active)”; in [8], “inactive and 34.2 µM (active)”; in assay [14] it was 4.33 µM (active); in assay [17], 35.8 µM (active) and 43.6 µM (active). For the same molecule, the Potency result in assay [2], in [19], in [4], in [5], in [20] and in assay [9] was “inactive” in each case. Also, the Potency entry in assay [10], in assay [13], in assay [15], in assay [16] and in [18] was “inactive” in each case.

Consider `CC(C)(C)c1cc(C(C)(C)C)c(O)c(C(C)(C)C)c1`, for which the Potency in [1] was 27.3 µM (active); in [2], 9.69 µM (active); in assay [16] it was 54.9 µM (active) and 49 µM (active); in assay [18], 49 µM (active). Moreover, the Potency result in [19], in assay [4], in assay [5], in assay [6], in assay [20] and in [8] was “inactive” in each case. For the same molecule, the Potency entry in assay [9], in assay [10], in [13] and in [15] was “inactive” each time.
